The target of this test is Nonstructural protein 3 (Zika virus) (UniProt A0A024AXB9).
Setting [1] is: PRVABC59, Concentration 198.0 uM, Number of replicates 2.0, Standard deviation 0.06482927085509294 %.

Structures are written as SMILES. The whole screen tested about 2,700 compounds, of which about 160 (5.9%) showed an effect of 50% or more. For the sample, strong results were picked, then their nearest neighbours and some compounds at random.

Nonstructural protein 3 (Zika virus), sequence (A0A024AXB9 as listed by the source): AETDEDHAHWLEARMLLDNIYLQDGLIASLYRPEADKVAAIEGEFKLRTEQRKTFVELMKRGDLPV

Consider `CCn1ccnc(N2CC[C@H](c3c[nH]c4ccccc34)C2)c1=O`, for which the inhibition (commonly the relative decrease from the control value, in per cent) by setting is: (PRVABC59, Concentration 49.5 uM, Number of replicates 2.0, Standard deviation 0.8076182483405395 %) 8.04%; (PRVABC59, Concentration 99.01 uM, Number of replicates 2.0, Standard deviation 0.7356695318349864 %) 17.6%; (PRVABC59, Concentration 198.0 uM, Number of replicates 2.0, Standard deviation 0.07734519898888803 %) 32.1%.
`c1ccc(C2CCN(Cc3c[nH]c4ccccc34)CC2)nc1`: the inhibition runs as follows: (PRVABC59, Concentration 49.5 uM, Number of replicates 2.0, Standard deviation 1.1072658196883798 %) 59.8%; (PRVABC59, Concentration 99.01 uM, Number of replicates 2.0, Standard deviation 0.7753455634987777 %) 75.2%; (PRVABC59, Concentration 198.0 uM, Number of replicates 2.0, Standard deviation 0.5497459588871212 %) 86%.
Consider `OCc1cc(C2CCN(Cc3c[nH]c4ccccc34)CC2)no1`, for which the inhibition turned out to be 48.5% (PRVABC59, Concentration 49.5 uM, Number of replicates 2.0, Standard deviation 0.29821086957580095 %); 64.3% (PRVABC59, Concentration 99.01 uM, Number of replicates 2.0, Standard deviation 0.4460202044782944 %); 75.2% (PRVABC59, Concentration 198.0 uM, Number of replicates 2.0, Standard deviation 0.7494127761974186 %).
In the case of `c1ccc2c(CN3CCCCC3)c[nH]c2c1`, the inhibition reads like this: (PRVABC59, Concentration 49.5 uM, Number of replicates 2.0, Standard deviation 0.27567478108963184 %) 10.6%; (PRVABC59, Concentration 99.01 uM, Number of replicates 2.0, Standard deviation 0.4102311237715717 %) 22.8%; (PRVABC59, Concentration 198.0 uM, Number of replicates 2.0, Standard deviation 0.3445953308233743 %) 38%.
Regarding `O=C(O)c1ccc(C2CCN(Cc3c[nH]c4ccccc34)CC2)cc1`, the inhibition (PRVABC59, Concentration 49.5 uM, Number of replicates 2.0, Standard deviation 0.6949576992221913 %) turned out to be 10.8%; the inhibition (PRVABC59, Concentration 99.01 uM, Number of replicates 2.0, Standard deviation 0.3163616627681085 %) was 22.8%; the inhibition (PRVABC59, Concentration 198.0 uM, Number of replicates 2.0, Standard deviation 0.22041520507002849 %) turned out to be 37.7%.
As for `NS(=O)(=O)c1ccc(C2CCN(Cc3c[nH]c4ccccc34)CC2)cc1`, the inhibition reads like this: (PRVABC59, Concentration 49.5 uM, Number of replicates 2.0, Standard deviation 0.10609946491696037 %) 65%; (PRVABC59, Concentration 99.01 uM, Number of replicates 2.0, Standard deviation 0.029644407368622425 %) 80.2%; (PRVABC59, Concentration 198.0 uM, Number of replicates 2.0, Standard deviation 0.031203503588737417 %) 89.2%.
On to `OC1CCN(Cc2c[nH]c3ccccc23)CC1`, for which the inhibition is, setting by setting: (PRVABC59, Concentration 49.5 uM, Number of replicates 2.0, Standard deviation 2.7698787458435845 %) 5.44%; (PRVABC59, Concentration 99.01 uM, Number of replicates 2.0, Standard deviation 2.6829105784026894 %) 11.6%; (PRVABC59, Concentration 198.0 uM, Number of replicates 2.0, Standard deviation 2.633683059341965 %) 21.9%.
Take `CCC1CCN(Cc2c[nH]c3ccccc23)CC1`: the inhibition is, setting by setting: (PRVABC59, Concentration 49.5 uM, Number of replicates 2.0, Standard deviation 2.1085872748623196 %) 21.4%; (PRVABC59, Concentration 99.01 uM, Number of replicates 2.0, Standard deviation 0.9763502903682051 %) 37.3%; (PRVABC59, Concentration 198.0 uM, Number of replicates 2.0, Standard deviation 0.045944785323907715 %) 55.2%.
On to `O=C1NCc2ccccc2C12CCNCC2`, for which the inhibition by setting is: (PRVABC59, Concentration 49.5 uM, Number of replicates 2.0, Standard deviation 1.3304043012280913 %) 0.782%; (PRVABC59, Concentration 99.01 uM, Number of replicates 2.0, Standard deviation 0.8986974193851874 %) 2.65%; (PRVABC59, Concentration 198.0 uM, Number of replicates 2.0, Standard deviation 5.074631109254522 %) 2.34%.
Turning to `CCn1ccnc(N2CC[C@H](C(C)(C)C)C2)c1=O`, the inhibition is, setting by setting: (PRVABC59, Concentration 49.5 uM, Number of replicates 2.0, Standard deviation 2.222905543826298 %) 4.07%; (PRVABC59, Concentration 99.01 uM, Number of replicates 2.0, Standard deviation 1.7617429882024038 %) 10.1%; (PRVABC59, Concentration 198.0 uM, Number of replicates 2.0, Standard deviation 1.0233659428190776 %) 20.1%.
For `COc1cccc(C2CCN(Cc3c[nH]c4ccccc34)CC2)c1`, the inhibition (PRVABC59, Concentration 49.5 uM, Number of replicates 2.0, Standard deviation 0.042125269324456455 %) was 39.6%; the inhibition (PRVABC59, Concentration 99.01 uM, Number of replicates 2.0, Standard deviation 0.10921765735719036 %) was determined as 56.3%; the inhibition (PRVABC59, Concentration 198.0 uM, Number of replicates 2.0, Standard deviation 0.2075162463769664 %) was found to be 67.5%.
For `c1ccc2c(CN3CCC(c4cnco4)CC3)c[nH]c2c1`, the inhibition (PRVABC59, Concentration 49.5 uM, Number of replicates 2.0, Standard deviation 0.1050178081967768 %) was 41.5%; the inhibition (PRVABC59, Concentration 99.01 uM, Number of replicates 2.0, Standard deviation 0.24613759530362114 %) came to 59.4%; the inhibition (PRVABC59, Concentration 198.0 uM, Number of replicates 2.0, Standard deviation 0.2970051325336013 %) stood at 74.9%.
In the case of `COC[C@@H](C)CN1CC[C@H](c2c[nH]c3ccccc23)C1`, the inhibition came to 4.02% (PRVABC59, Concentration 49.5 uM, Number of replicates 2.0, Standard deviation 1.4380791310486918 %); 8.28% (PRVABC59, Concentration 99.01 uM, Number of replicates 2.0, Standard deviation 1.4278249713933853 %); 14.7% (PRVABC59, Concentration 198.0 uM, Number of replicates 2.0, Standard deviation 1.555996909462895 %).
Consider `c1ccc2c(CN3CCC(c4ccn[nH]4)CC3)c[nH]c2c1`, for which the inhibition reads like this: (PRVABC59, Concentration 49.5 uM, Number of replicates 2.0, Standard deviation 1.3620998271263447 %) 41.5%; (PRVABC59, Concentration 99.01 uM, Number of replicates 2.0, Standard deviation 0.5632518321987402 %) 58.4%; (PRVABC59, Concentration 198.0 uM, Number of replicates 2.0, Standard deviation 0.6599886276000965 %) 73.5%.
`c1cnc(C2CCN(Cc3c[nH]c4ccccc34)CC2)nc1`: the inhibition is, setting by setting: (PRVABC59, Concentration 49.5 uM, Number of replicates 2.0, Standard deviation 0.6038611636759568 %) 44.9%; (PRVABC59, Concentration 99.01 uM, Number of replicates 2.0, Standard deviation 0.27239407040154384 %) 62.7%; (PRVABC59, Concentration 198.0 uM, Number of replicates 2.0, Standard deviation 0.2641885847586549 %) 77.4%.
Turning to `OC1(c2ccccc2)CCN(Cc2c[nH]c3ccccc23)CC1`, the inhibition was 13% (PRVABC59, Concentration 49.5 uM, Number of replicates 2.0, Standard deviation 0.6104232594017089 %); 22.8% (PRVABC59, Concentration 99.01 uM, Number of replicates 2.0, Standard deviation 0.9927585642556782 %); 34.8% (PRVABC59, Concentration 198.0 uM, Number of replicates 2.0, Standard deviation 2.2070409642846154 %).
As to `Cn1nccc1C1CCN(Cc2c[nH]c3ccccc23)CC1`, the inhibition is 24.6% (PRVABC59, Concentration 49.5 uM, Number of replicates 2.0, Standard deviation 1.4229504354820093 %); 38.2% (PRVABC59, Concentration 99.01 uM, Number of replicates 2.0, Standard deviation 1.2388422115932054 %); 55.9% (PRVABC59, Concentration 198.0 uM, Number of replicates 2.0, Standard deviation 1.0765748217775348 %).
In the case of `c1cncc(C2CCN(Cc3c[nH]c4ccccc34)CC2)c1`, the inhibition runs as follows: (PRVABC59, Concentration 49.5 uM, Number of replicates 2.0, Standard deviation 0.34229175267116285 %) 61.9%; (PRVABC59, Concentration 99.01 uM, Number of replicates 2.0, Standard deviation 0.300803069346615 %) 77.1%; under setting [1], 87.7%.
As to `c1ccc(COC2CCN(Cc3c[nH]c4ccccc34)CC2)cc1`, the inhibition by setting is: (PRVABC59, Concentration 49.5 uM, Number of replicates 2.0, Standard deviation 2.313702836748105 %) 23.5%; (PRVABC59, Concentration 99.01 uM, Number of replicates 2.0, Standard deviation 1.2274106375778986 %) 39.6%; (PRVABC59, Concentration 198.0 uM, Number of replicates 2.0, Standard deviation 0.262548566589399 %) 58.3%.
`CCc1cc(C)nc(C2CCN(Cc3c[nH]c4ccccc34)CC2)n1`: the inhibition turned out to be 41.8% (PRVABC59, Concentration 49.5 uM, Number of replicates 2.0, Standard deviation 0.9221110052573533 %); 59.5% (PRVABC59, Concentration 99.01 uM, Number of replicates 2.0, Standard deviation 1.5508934318704077 %); 75.2% (PRVABC59, Concentration 198.0 uM, Number of replicates 2.0, Standard deviation 1.118702788500296 %).
`N#CC1(c2ccccc2)CCN(Cc2c[nH]c3ccccc23)CC1`: the inhibition was 32% (PRVABC59, Concentration 49.5 uM, Number of replicates 2.0, Standard deviation 0.4200874171769353 %); 34.4% (PRVABC59, Concentration 99.01 uM, Number of replicates 2.0, Standard deviation 0.32673315924966934 %); 32.8% under setting [1].
`c1cc(C2CCN(Cc3c[nH]c4ccccc34)CC2)c2ccncc2c1`: the inhibition reads like this: (PRVABC59, Concentration 49.5 uM, Number of replicates 2.0, Standard deviation 0.9049501572428696 %) 65.6%; (PRVABC59, Concentration 99.01 uM, Number of replicates 2.0, Standard deviation 0.6350269036884285 %) 80.3%; (PRVABC59, Concentration 198.0 uM, Number of replicates 2.0, Standard deviation 0.1685064720944352 %) 90%.
As for `c1ccc2c(CN3CCC(c4cscn4)CC3)c[nH]c2c1`, the inhibition is 65.8% (PRVABC59, Concentration 49.5 uM, Number of replicates 2.0, Standard deviation 0.07712401232790286 %); 79.9% (PRVABC59, Concentration 99.01 uM, Number of replicates 2.0, Standard deviation 0.031176529605690447 %); 89.2% (PRVABC59, Concentration 198.0 uM, Number of replicates 2.0, Standard deviation 0.07383858119278165 %).
With `FC(F)(F)c1ccccc1C1CCN(Cc2c[nH]c3ccccc23)CC1`, the inhibition stood at 33% (PRVABC59, Concentration 49.5 uM, Number of replicates 2.0, Standard deviation 0.039004379485921774 %); 38.2% (PRVABC59, Concentration 99.01 uM, Number of replicates 2.0, Standard deviation 0.833177783151486 %); 41.8% (PRVABC59, Concentration 198.0 uM, Number of replicates 2.0, Standard deviation 1.0547312903060968 %).
Turning to `C#CCn1ccnc(N2CC[C@H](CO)C2)c1=O`, the inhibition runs as follows: (PRVABC59, Concentration 49.5 uM, Number of replicates 2.0, Standard deviation 1.0450300973032534 %) 12.1%; (PRVABC59, Concentration 99.01 uM, Number of replicates 2.0, Standard deviation 3.6329706761941627 %) 19.8%; (PRVABC59, Concentration 198.0 uM, Number of replicates 2.0, Standard deviation 1.3173095282768474 %) 33.5%.
`CCCC[C@H](NC(=O)OC(C)(C)C)C(=O)N[C@H](C(=O)NCc1ccc(C(N)=O)cc1)c1ccc(OCc2ccccc2)cc1`: the inhibition by setting is: (PRVABC59, Concentration 49.5 uM, Number of replicates 2.0, Standard deviation 0.2512152790248196 %) -3.29%; (PRVABC59, Concentration 99.01 uM, Number of replicates 2.0, Standard deviation 1.1330320426444238 %) 4.53%; (PRVABC59, Concentration 198.0 uM, Number of replicates 2.0, Standard deviation 0.18969183837952716 %) 69.4%.
Consider `CCCC[C@@H](NC(=O)OC(C)(C)C)C(=O)N[C@@H](C(=O)NCc1ccc(CN)cc1)c1ccc(OCc2ccccc2)cc1`, for which the inhibition was found to be 98.5% (PRVABC59, Concentration 49.5 uM, Number of replicates 2.0, Standard deviation 0.1534981479270999 %); 99.6% (PRVABC59, Concentration 99.01 uM, Number of replicates 2.0, Standard deviation 0.024832248793042588 %); 99% (PRVABC59, Concentration 198.0 uM, Number of replicates 2.0, Standard deviation 0.14898809796164614 %).
